# Source: PubChem BioAssay
# Sampled rows, rich in hits. Any-hit rate of the full collection: about 1.6%.
# Imprint erasure: inducers of genomic imprint erasure in mouse ES cells | 110,000 tested, 0.02% active | mouse ES Peg3-LacZ reporter, beta-gal luminescence, 40 h | Potency, µM (doses to about 60.7 µM), without a hit: at the top dose activity change, positive = activation, most hits filed as activators | AID 1948
#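 Each well holds 300 Peg3LacZ-Neo (maternal) female ES cells incubated 40 h at 37C, 5% CO2. LacZ is measured by BetaGlo luminescence, with AC50 and maximum efficacy derived from dose-response curves.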
# p53ts 39C kill: p53ts cell cytotoxicity, nonpermissive temperature; H1299-p53A138V viability at 39C, ATP luminescence, 24 h; Potency, µM (highest dose often 46.1 µM), without a hit: at the top dose activity change, negative = cell killing, actives largely listed as cytotoxic; 130,000 tested, 1.5% active; also: % is scaled to controls: 0 for no effect and ±100 for the full control effect; nearly all actives have a fitted effect of over 55% in size
# IkB signaling: IkB pathway inhibition in ABC-DLBCL cells. ABC-DLBCL IkBa-CBG/CBR dual luciferase ratio, 4 h; response scale: scaled: untreated 0%, proteasome inhibitor 100%. Potency, µM (top dose mostly 57.1 µM), for the others: top-dose IkBa stabilization activation. 110,000 tested, 0.04% active. AID 445; active = well fitted curve in the direction sought with a large enough effect in the signal ratio, not every such curve was filed as active; inconclusive = small, poorly fitted or top-dose-only effect, or a change in a side signal; the % refers to the signal ratio;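 also: the direction sought is a rising ratio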
#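 Luminescence ratio of IκBα-fused green versus native red beetle luciferase in OCI-Ly3 cells, 4 h post-doxycycline with compound; red signal alone, scaled from basal (0%) to zero light (-100%), flagged nonspecific or cytotoxic effects.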
# p53ts 32C kill: kills p53ts cells at the permissive temperature; Potency, µM (highest dose often 46.1 µM), for inactives: at the highest dose activity change, negative = cytotoxicity, most hits filed as cytotoxic; H1299-p53A138V at 32C, ATP luminescence viability, 24 h; 130,000 tested, 0.93% active;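 also: 0% = DMSO and -100% = full killing by reference compound; nearly all actives have a fitted effect of over 55% in size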
#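 ATP-content luminescence (ATPlite) read-out after 24 h compound exposure at 32C in H1299-p53A138V cells (600/well). Tested up to 46 uM. Normalized to DMSO (0%) and 100 uM tamoxifen (100% killing); Hill-fit AC50.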
# An asterisk follows results filed as active; u = inconclusive; x = not tested or not shown; [ ] = another dose, or the depositor's remark. Unless noted, calls follow the shape of the dose curve; as a rule, active = well fitted curve in the direction sought with a large enough effect; inconclusive = small, poorly fitted or top-dose-only effect, or another doubt; inactive = no such curve, though single readings can be large; an effect the other way counts as inactive or inconclusive. Potency is read from the fitted curve at half-maximal effect.
SMILES,Imprint erasure,p53ts 39C kill,IkB signaling,p53ts 32C kill
CCn1nc(C)c(CCN(C)C(=O)Nc2cc(OC)c(OC)c(OC)c2)c1C,-12%[10.9 µM],11%,1%,3%
O=C(Nc1ccc2oc(-c3cc(Br)ccc3Cl)nc2c1)c1cc2ccccc2o1,-2%[10.9 µM],5µM*,-1%,u
CCOC(=O)c1sc(NC(=O)c2ccco2)nc1C,-54%,-15%,2%,-30%
Brc1ccc(-c2cn3cc(Cc4ccccc4)sc3n2)cc1,-6%[10.9 µM],u,6%,-27%
CCN(C(=O)Cn1c(C(=O)OC)cc2oc3ccccc3c21)c1cccc(C)c1,-18%[10.9 µM],-1%,u,26%
CCOc1ccc(-c2cc(C(=O)NCCc3ccccc3)c3c(-c4ccc(C)cc4)[nH]nc3n2)cc1,-10%[10.9 µM],16µM*,-1%,-12%
Cc1ccc(S(=O)(=O)NCCSc2nnnn2-c2cc(C)ccc2C)cc1,-8%,-3%,-3%,5%
Cc1cc(C)cc(NC(=O)CSc2oc(-c3ccccc3)nc2S(=O)(=O)c2ccccc2)c1,-15%[10.9 µM],u,u,-17%
CCN(CC)CCOC(=O)c1ccc(NC(=O)COc2cc(=O)n(CC)c3ccccc23)cc1,-11%,-18%,3%,-10%
CCN(c1cccc(C)c1)S(=O)(=O)c1ccc(O)c(C(=O)O)c1,x,11%,x,7%
Cc1nnc(NC(=O)c2nc(S(=O)(=O)Cc3ccccc3)ncc2Cl)s1,-34%[10.9 µM],16µM*,1%,u
CCOc1ccc(-c2cn3nc(CC(C)C)sc3n2)cc1,-7%[10.9 µM],u,-2%,u
CC(C)(C)C(=O)Nc1ccc(-c2nc3ccc(NC(=O)C(C)(C)C)cc3[nH]2)cc1,-13%[10.9 µM],u,-6%,7.9µM*
Cc1ccc(C)c(Nc2nn3c(=O)c4ccc(C(=O)NCc5cccs5)cc4nc3s2)c1,-5%[10.9 µM],u,u,16µM*
CCc1ccc2occ(CC(=O)Nc3c(C(=O)Nc4ccc(C)cc4)oc4ccccc34)c2c1,-3%[10.9 µM],32µM*,u,-29%
CCOC(=O)CSc1nc2c(c(=O)n1-c1ccc(OC)cc1)SCC2,-92%,1.3µM*,0%,1.3µM*
CCC(C(=O)NCCc1ccc(OC)c(OC)c1OC)n1nc(C)c2sc3ccccc3c2c1=O (stereo not drawn),-13%[10.9 µM],-29%,-3%,-8%
CC(=O)OC[C@@H]1O[C@@H](Oc2cc(OC(C)=O)c3c(=O)cc(-c4ccc(OC(C)=O)c(OC(C)=O)c4)oc3c2)[C@H](OC(C)=O)[C@H](OC(C)=O)[C@@H]1OC(C)=O,x,x,9%[11.4 µM],x
CCOc1ccc(-c2cc(C(=O)N3CCN(c4cccc(C)c4)C(C)C3)c3ccccc3n2)cc1 (stereo not drawn),-2%[10.9 µM],u,u,u
CS(=O)(=O)N(CC(=O)O)c1ccccc1,x,-1%,x,3%
CC(C)(C)c1cc(Br)ccc1OCC(=O)Nc1ncn[nH]1,-12%,3%,4%,12%
Cc1ccc(-n2ncc3c(NCCCN(C)C)ncnc32)cc1Cl,-4%[10.9 µM],16µM*,1%,26%
CC(=O)Nc1ccc(NC(=O)c2cc(-c3ccc4c(c3)OCCO4)on2)cc1,-12%[10.9 µM],1.6µM*,0%,u
O=C(NCCc1ccccc1)C(=O)NCC(c1cccnc1)N1CCN(c2ccc(F)cc2)CC1 (stereo not drawn),-19%[10.9 µM],20µM*,-3%,u
O=C(CCCn1c(=O)c2cccn2c2ccccc21)NCCc1ccc(Cl)cc1,-22%[10.9 µM],13µM*,u,10µM*
SMILES,Imprint erasure,p53ts 39C kill,IkB signaling,p53ts 32C kill
COc1ccc(CC(=O)Nc2sc3c(c2C(=O)Nc2cccc(C)c2)CCCCC3)cc1,-9%[10.9 µM],10µM*,u,-27%
COCCN(CCOC)S(=O)(=O)c1ccc(C(=O)Nc2nnc(C)o2)cc1,-3%,-4%,1%,-1%
CC(C)C(=O)Nc1ccc(-c2nc3cccnc3o2)cc1,-37%,10µM*,4%,10µM*
CCOc1ccc(CNC(=O)CSc2nnc(C)c3c(C)n(-c4ccccc4)nc23)cc1,-8%[10.9 µM],25µM*,1%,2%
Cc1occc1-c1nc(-c2ccccn2)no1,-92%,13µM*,6%,10µM*
CCCn1c(NC(=O)c2ccccc2)nc2ccccc21,-21%,-13%,u,4%
COc1ccc(Nc2cc(C(=O)NCCCN3CCN(c4ccc(OC)cc4)CC3)c3ccccc3n2)cc1,-20%[10.9 µM],13µM*,u,u
O=C(Nc1ccc(F)cc1F)c1noc2c1CCC2,-65%,-23%,4%,-25%
CCOc1ccc(-c2cc(C(=O)N3CCN(c4ccc(C)cc4)C(C)C3)c3ccccc3n2)cc1 (stereo not drawn),-20%[10.9 µM],20µM*,-2%,16µM*
Cc1ccc(Nc2nnc(SCC(=O)Nc3ncc(C(F)(F)F)cc3Cl)s2)cc1,x,17%,x,x
Cc1cc(C)cc(NC(=O)c2oc3ccc4c(c3c2C)C(=O)CC(C)(C)O4)c1,-32%[10.9 µM],u,u,u
